HCV inh = inhibitors of hepatitis C virus infection; Huh7.5.1 HCVcc-Cre infection, luciferase reporter, 44 h; 340,000 tested, 3.4% active; Potency, µM (titrated, usually from 41.8 µM), for inactives: top-dose activity change, negative = inhibition, hits mostly inhibitors; further: potency means the concentration at half of the fitted maximal effect; on the % scale 0 is the no-effect control and ±100 the full control effect
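Whole-lifecycle infectious HCVcc-Cre system; cells 1,000/well, compound then virus (~0.5 moi) added 4 h after plating, 44 h culture. Luciferase read 15 sec following 15 min substrate incubation, room temp.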
HCMV antiviral = inhibitors of human cytomegalovirus; HFF cells, HCMV-luciferase reporter, 72 h; hits give low values; activity change, negative = inhibition, % at 57.5 µM; 410,000 tested, 4.5% active; in the data active means activity change below about -60%; inconclusive means no clear call, values can overlap the other calls; inactive means above about -39%; further: on the % scale 0 is the no-effect control and ±100 the full control effect
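Luciferase read-out from HCMV-luciferase-infected HFFs (MOI 1 PFU/cell) 72 h post infection at 37C; compounds added after 16 h cell attachment; activity normalized between buffer-only basal and Salinomycin (10uM) inhibitor controls.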
Pf growth 48h = inhibits P. falciparum growth in the first generation, 48 h; P. falciparum luciferase growth in erythrocytes, 48 h; Potency, µM (highest dose often 28.7 µM), without a hit: top-dose activity change, negative = inhibition, actives largely listed as inhibitors; 310,000 tested, 5.9% active; further: potency means the concentration at half of the fitted maximal effect; on the % scale 0 is the no-effect control and ±100 the full control effect
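Parasite viability was followed by luminescence of a genomically integrated firefly luciferase. Cultures held 0.1% parasitemia at 2% hematocrit (final), incubated under 5% CO2 at 37 C.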
Cycloheximide cs = counter-screen for Shiga toxin inhibitors: cycloheximide protein synthesis inhibition. cell reporter, cycloheximide protein synthesis inhibition counterscreen. max response, %. 300,000 tested, 12% active; in the data active means max response mostly above about 13%, no sharp cut-off; inactive means mostly below about 14%; further: read at 38.3 µM for the half of the compounds with a filed dose; 0% is about no effect
Shiga toxin inh = inhibitors of Shiga toxin in Vero cells. inhibition, % at 38.7 µM. 290,000 tested, 9.2% active. AID 2315. Vero cells, Shiga toxin protein synthesis inhibition reporter; in the data active means inhibition mostly above about 28%, no sharp cut-off; inactive means mostly below about 43%; further: 0% is about no effect
Pf growth 96h = P. falciparum growth inhibition at 96 hour, primary screen for plastid delayed-death inhibitors. AID 504834. 320,000 tested, 6.9% active. Potency, µM (top dose mostly 28.7 µM), inactives show at the top dose activity change, negative = inhibition, most hits filed as inhibitors. P. falciparum luciferase reporter growth, 96 h; further: potency means the concentration at half of the fitted maximal effect; on the % scale 0 is the no-effect control and ±100 the full control effect
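Delayed-death screen, second-generation endpoint: infected erythrocytes, 2% hematocrit, 0.05% parasitemia final; 96 hours at 37 C, 5% CO2; luciferase detection reagent; luminescence decrease equals reduced growth.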
* = called active by the depositor; ? = inconclusive; · = no result given; [ ] = another dose, or the depositor's remark. Only some compounds are listed: those with a hit (about 21% of all), similar ones and a draw of the others. Unless noted, the call rests on the fitted dose curve; in most records, active means well fitted inhibition curve with a large enough effect; inconclusive means small, poorly fitted or top-dose-only effect, or another doubt; inactive means no such curve, though single readings can be large or run the other way.

SMILES	HCV inh	HCMV antiviral	Pf growth 48h	Cycloheximide cs	Shiga toxin inh	Pf growth 96h
COc1ccc(NC(=O)CCc2c(C)nc3c(-c4ccc(F)cc4)c(C)nn3c2C)c(OC)c1	·	0	·	·	·	·
CN(C)/C=C/C(=O)c1cnc(-c2ccccc2Cl)s1	-15%	33	247%	45*	87*	121%
CC(C)Cn1c(=O)c2ccccc2n2c(CCC(=O)NCc3ccccc3Cl)nnc12	·	30	·	·	·	·
Cc1ccc(CC(=O)O/N=C(\N)Cc2ccc([N+](=O)[O-])cc2)cc1	-9%	2	4%	-3	-9	-19%
O=C(NCCS(=O)(=O)N1CCN(c2ccc(F)cc2)CC1)C12CC3CC(CC(C3)C1)C2	?	?	12µM*	·	·	-9%
CC1C(c2ccccc2)N(C)C(c2ccccc2)CC1(O)c1ccccc1 (stereo unspecified)	19%	-39	60%	9	19	·
COc1ccc2occ(C(=O)c3coc4ccc(O)c(CN(C)C)c34)c2c1	?	?	8.3µM*	4	31	·
COc1ccc(CCNCc2cc3ccc(C)cc3[nH]c2=O)cc1OC	-10%	-32	17%	-4	-6	13µM*
CCn1c(COC(=O)CNC(=O)c2ccccc2F)nc2cc(S(=O)(=O)N(C)C)ccc21	-3%	-15	13%	·	·	9%
Cc1ccc(S(=O)(=O)N2CCN(CC(=O)N/N=C\c3ccc(Cl)c([N+](=O)[O-])c3)CC2)cc1	4.5µM*	?	-16%	-1	20	-3%
CC1CCN(C(=O)CSc2nnc(CNC(=O)c3ccc(F)cc3)o2)CC1	·	-27	7%	2	11	3%
COc1ccc(CCNC(=O)C2CCCN2S(=O)(=O)c2cccc3nsnc23)cc1OC (stereo unspecified)	14%	-39	5%	-1	-4	23%
COC(=O)C1(C(=O)OC)c2ccccc2CN(S(=O)(=O)c2ccc(C)cc2)C1CC(C)=O (stereo unspecified)	·	-1	·	·	·	·
COc1ccc(N(CC(=O)N2CCc3ccccc3C2)S(=O)(=O)c2c(C)nn(C)c2C)cc1	-7%	24	·	0	-3	1.2µM*
O=C(NCc1ccco1)C(=O)NCC1OCCN1C(=O)c1ccc(Cl)cc1 (stereo unspecified)	15%	-10	5%	-2	-7	-1%
CN(C)CCNC(=S)Nc1ccccc1Cl	8%	-14	-5%	-5	-5	?
O=C(CSc1nc2c([nH]c3ccccc32)c(=O)n1-c1ccccc1F)Nc1cccc(C(F)(F)F)c1	·	-62*	·	·	·	·
Cc1cccc(N2CC(C(=O)Nc3ccccc3N3CCOCC3)CC2=O)c1C (stereo unspecified)	2%	28	·	·	·	·
Cc1ccc(C(C(=O)NCc2ccccc2)N(Cc2cccs2)C(=O)c2ccc3c(c2)OCCO3)cc1 (stereo unspecified)	?	-69*	?	-3	-7	?
OCCCNC(=S)Nc1ccc(Br)cc1Cl	21%	55	47%	21*	34*	58%
O=C(COc1ccc(Br)cc1Cl)NCCCN1CCOCC1	·	0	10%	2	-28	?
CCN(CC)c1ccc(/C=N/NC(=O)c2cc3ccccc3[nH]2)cc1	?	-30	-4%	20*	28	-53%
COc1ccc(NC(=O)c2c(NC(=O)CNCC(C)C)sc3c2CCC3)c(OC)c1	10µM*	-4	9.3µM*	11	26	-4%
O=C(NC(c1cccnc1)C(F)(F)F)c1cc(COc2ccc3c(c2)CCCC3)on1 (stereo unspecified)	4.5µM*	-82*	?	46*	100*	8%
O=C(COc1ncnc2ccc(Br)cc12)NCc1ccc2c(c1)OCO2	-24%	-29	11%	-3	-12	·
SMILES	HCV inh	HCMV antiviral	Pf growth 48h	Cycloheximide cs	Shiga toxin inh	Pf growth 96h
COc1ccc2nc(C)cc(N/N=C/c3ccccc3)c2c1	10µM*	·	0.15µM*	·	·	0.15µM*
CCCSC1=C(C#N)C(c2ccccc2OCC)CC(=O)N1 (stereo unspecified)	?	-10	?	-3	-13	5.2µM*
COc1cccc(CN2C(=O)NC3(CCCCCC3)C2=O)c1	-9%	?	9%	2	-10	37%
CCOC(=O)C1(CCCc2ccccc2)CCN(Cc2cnc(C)s2)CC1	?	31	?	-2	-6	?
CC(=O)c1c(C)[nH]c(C(=O)Nc2cc(S(=O)(=O)N3CCCCC3)ccc2C)c1C	?	-5	13µM*	·	·	13µM*
CCOc1ccc(C2c3[nH]c4ccccc4c3CCN2C(=O)CCc2ccccc2)cc1 (stereo unspecified)	·	-84*	·	·	·	·
O=C(/C=C/c1ccc([N+](=O)[O-])cc1)/C=C/c1ccco1	·	-19	?	38*	73*	-11%
O=c1[nH]c(=S)[nH]c(O)c1N=Nc1ccc(SC(F)F)cc1	1%	-61*	0%	33*	25	2%
O=C(CSc1nnc(CCc2nc3ccccc3[nH]2)n1-c1ccccc1)NCc1ccccc1	-6%	16	?	4	-1	10µM*
CCOC(=O)c1sc(=NC(=O)c2ccc(C)cc2)n(C)c1C	7%	258	283%	52*	71*	247%
CCCCCc1cc(=O)oc2c(C(CCN3CCCC3)c3ccc(N(C)C)cc3)c(OC)cc(OC)c12 (stereo unspecified)	-16%	4	?	-5	-8	9.3µM*
O=C(C[n+]1ccc(/C=N/O)cc1)NC1CCCCC1	7%	?	10µM*	-5	28	-38%
CCn1c(=O)c(CCC(=O)NCC2CCCO2)c(C)c2c(C)nn(-c3ccc(C)cc3)c21 (stereo unspecified)	-29%	16	5.2µM*	-1	-4	-16%
CC(Nc1nc(-c2ccc(Cl)cc2)cs1)c1nc2cc(Cl)c(N3CCCCC3)cc2n1CCOCCO (stereo unspecified)	?	25	·	·	·	·
Fc1ccccc1C1c2[nH]c3ccccc3c2CCN1Cc1ccoc1 (stereo unspecified)	-8%	42	?	-1	-9	-24%
Cn1cccc1Cc1nnc(SCC(=O)NC2CCCC2)n1CCc1ccccc1	-11%	20	·	-3	-2	8.3µM*
O=C/C(=C\Nc1ccc(S(=O)(=O)CCO)cc1)c1nc2cc(Cl)ccc2o1	-7%	14	-6%	0	2	3%
CC1CCN(C(=O)c2ccc3c(c2)N(Cc2ccccc2F)C(=O)c2ccccc2S3(=O)=O)CC1	·	-5	·	·	·	·
Cc1nnc(SCC(=O)Nc2sc3c(c2C(=O)c2ccccc2)CCCC3)s1	?	-62*	2%	-1	-17	-3%
Nc1ccn(C2CCCCO2)c(=O)n1 (stereo unspecified)	9%	-27	·	·	·	·
CCn1c(=O)c2cc(C(=O)NCc3cccs3)sc2c2ccccc21	-21%	-1	57%	-2	-2	2.3µM*
COc1ccc(NC(=O)CCCc2nc3ccccc3c(=O)[nH]2)cc1Cl	14%	21	·	·	·	·
Cc1c(NC(=O)c2ccccc2)cc(C(C)C)c(O)c1S(=O)(=O)c1ccc(Cl)cc1	·	30	·	·	·	·
CC(=O)c1ccc(NC(=O)C2CCN(S(=O)(=O)c3ccc4c(c3)CCCN4C(=O)C3CCC3)CC2)cc1	·	-8	·	·	·	·
CC(C)(C)C(=O)NC(=S)Nc1ccc(Cl)c(C(=O)O)c1	2%	16	21%[5.75 µM]	7	26	-15%[5.75 µM]
O=c1[nH]c2ccccc2c2nc3ccccn3c12	?	109	17%	40*	51*	-10%
C/C(=C\C(=O)c1ccccc1)Nc1ccc(Cl)c(Br)c1	7%	20	·	·	·	·
COc1ccc(-c2nc(S(=O)(=O)c3ccccc3)c(N3CCC(C)CC3)o2)cc1	·	-7	·	·	·	·
